Screening data deposited in PubChem BioAssay by National Center for Advancing Translational Sciences (NCATS).
Rows were chosen to be rich in hits. Some 8.9% of all compounds tested hit in one or more screens of this group.
ALDH1A1 inh – ALDH1A1 (human) enzyme inhibition. Purified ALDH1A1, NADH fluorescence, propionaldehyde substrate. P00352. 7.3% of 220,000 active. Potency, µM (titrated, usually from 75.3 µM), most hits filed as inhibitors; active means well fitted inhibition curve with a large enough effect, not every such curve was filed as active; inconclusive means small, poorly fitted or top-dose-only effect, or another doubt; inactive means no such curve, though single readings can be large or run the other way
12-hLO inh – inhibitors of human 12-lipoxygenase (ALOX12); P18054; purified 12-hLO, xylenol orange hydroperoxide absorbance; Potency, µM (highest dose often 57.1 µM), usual class: inhibitors; 0.12% of 150,000 active; AID 1452; further: nearly all actives have a fitted effect of over 55% in size
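Purified human 12hLO (150 nM), preincubated 15 min with compound, then 40 uM arachidonic acid for 30 min, room temperature, Hepes pH 7.0 with 0.01% Triton X-100. Hydroperoxide detected by ferrous iron/xylenol orange; 573/405 nm absorbance ratio gives reaction progress.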
NPSR antagonist – blocks cAMP signaling of the human neuropeptide S receptor. Q6W5P4. CHO-NPSR cells, cAMP TR-FRET, antagonist mode. Potency, µM (series often up to 38.3 µM), usual class: inhibitors. 1% of 220,000 active; further: nearly all actives have a fitted effect of over 50% in size
Target sequence (Q6W5P4 whole entry, looked up): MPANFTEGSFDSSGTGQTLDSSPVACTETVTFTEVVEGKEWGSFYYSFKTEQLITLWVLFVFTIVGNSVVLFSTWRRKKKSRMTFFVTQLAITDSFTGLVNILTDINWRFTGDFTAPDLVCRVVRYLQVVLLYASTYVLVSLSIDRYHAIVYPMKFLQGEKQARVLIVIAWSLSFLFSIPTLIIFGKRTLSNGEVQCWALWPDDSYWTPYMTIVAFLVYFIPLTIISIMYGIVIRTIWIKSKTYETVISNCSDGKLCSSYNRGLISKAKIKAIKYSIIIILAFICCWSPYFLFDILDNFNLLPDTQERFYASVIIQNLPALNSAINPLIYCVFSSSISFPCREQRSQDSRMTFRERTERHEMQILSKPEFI
IMPase inh – cell-permeable inhibitors of inositol monophosphatase (IMPase); AID 901; 120,000 tested, under 10 active; CHO-M1 cells, IP1 accumulation, HTRF TR-FRET ratio; inhibition (IP1 accumulation), % at 46.1 µM; active means well fitted curve in the direction sought with a large enough effect in the signal ratio, not every such curve was filed as active; inconclusive means small, poorly fitted or top-dose-only effect, or a change in a side signal; inactive means no such curve, though single readings can be large or run the other way; the % refers to the signal ratio;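 further: cells stimulated with carbachol in lithium chloride buffer; higher means more IMPase inhibition seen as more IP1 and lower FRET ratio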
Target sequence (P97697 whole entry, looked up): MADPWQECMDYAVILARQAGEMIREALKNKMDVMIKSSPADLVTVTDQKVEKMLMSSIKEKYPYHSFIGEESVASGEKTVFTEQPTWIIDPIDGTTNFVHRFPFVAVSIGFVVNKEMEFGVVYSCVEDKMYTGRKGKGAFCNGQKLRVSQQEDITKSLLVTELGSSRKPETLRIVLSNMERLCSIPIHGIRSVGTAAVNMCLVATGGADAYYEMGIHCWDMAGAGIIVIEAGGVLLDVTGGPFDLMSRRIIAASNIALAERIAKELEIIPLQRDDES
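Measured: the HTRF emission ratio (665/620 nm) plus the 620 nm donor channel, each fitted to the Hill equation to give AC50. Cells were CHO-M1 given compounds up to 46 uM and a 30 min carbachol stimulation at 37C.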
IMPase Li inh – IMPase inhibition in cells with lithium potentiation. Potency, µM (titrated, usually from 59.4 µM), hits mostly inhibitors. 0.35% of 210,000 active. CHO-M1 cells, IP1 TR-FRET (IP-One), carbachol + lithium. AID 1457;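 further: IP1 builds up when IMPase is blocked and the TR-FRET signal falls; nearly all actives have a fitted effect of over 50% in size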
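Readout is a homogeneous TR-FRET IP1 immunoassay (Ex 320, Em 665 and 620), where raised cytosolic IP1 lowers signal. Cells were CHO-M1 treated 30 min at 37C with test compounds plus a little lithium; AC50 values came from Hill-equation fitting.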
HPGD inh – inhibitors of human 15-hydroxyprostaglandin dehydrogenase (HPGD); P15428; purified HPGD, NADH fluorescence kinetic, PGE2 substrate; Potency, µM, actives largely listed as inhibitors; 4.3% of 150,000 active; active means well fitted inhibition curve with a large enough effect, not every such curve was filed as active; inconclusive means small, poorly fitted or top-dose-only effect, or another doubt; inactive means no such curve, though single readings can be large or run the other way
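NADH formation kinetics: reaction with 30 uM PGE2 and 1 mM NAD+ (final), 20 nM enzyme, Tris-HCl pH 8 with Tween 20, after 15 min compound preincubation at room temperature. Fluorescence change, last versus first of five reads.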
Numbers stand for hits; i = inactive; ? = inconclusive; nt = no result shown; [ ] = remark or other dose. Unless noted, the call rests on the fitted dose curve; in most records, active means well fitted curve in the direction sought with a large enough effect; inconclusive means small, poorly fitted or top-dose-only effect, or another doubt; inactive means no such curve, though single readings can be large; an effect the other way counts as inactive or inconclusive.

SMILES	ALDH1A1 inh	12-hLO inh	NPSR antagonist	IMPase inh	IMPase Li inh	HPGD inh
Oc1ccc2ccccc2c1N=Nc1ccccn1	?	?	7.9µM	i	i	32µM
CCOC(=O)C1(CCCc2ccccc2)CCN(C(=O)CN2CCOC2=O)CC1	?	nt	i	nt	i	nt
O=C(CSc1nc(-c2ccco2)cc(C(F)(F)F)n1)NC1CCCC1	?	i	i	i	i	14µM
C=CCN1C(=O)C(Cc2ccc(SC(F)F)cc2)SC1=Nc1ccc(C(=O)O)cc1 (configuration not stated)	10µM	nt	i	nt	i	nt
COCCNC(=O)CCSc1nc(-c2ccc3c(c2)OCO3)cc(C(F)(F)F)n1	nt	nt	nt	i	nt	nt
Cc1ccc(NC(=S)NNC(=S)NCc2ccccc2)cc1	0.63µM	?	i	i	i	i
COc1ccccc1NC(=O)CSc1nc2ccccc2c(=O)n1CCNC(C)=O	i	i	i	i	i	i
Cc1cc(C(=O)N2CCc3ccccc32)n(-c2ccccc2)n1	i	i	i	i	i	i
Cc1onc(-c2ccccc2)c1C(=O)NC(=S)NNC(=O)c1ccncc1	18µM	i	i	nt	i	i
COc1ccc(NS(=O)(=O)c2ccc(SC)cc2)c(OC)c1	8.91µM	i	i	i	i	i
Cc1ccsc1/C=N\NC(=O)c1n[nH]c2c1CCC2	i	i	i	i	i	i
O=[n+]1cc(-c2ccc(Cl)cc2)n([O-])c2c1CCC2	i	nt	i	nt	nt	nt
O=C(CSc1nc2[nH]ncc2c(=O)[nH]1)N1CCCCC1	20µM	i	i	?	i	i
CCCc1nnc(SCC(=O)N2CCOCC2)n1CCCOC	i	i	i[7.67 µM]	i	i	i
Cc1nnc(SCC(=O)N2CCc3ccccc32)s1	28µM	i	i	i[1.84 µM]	i	i
Cc1cccc(C2CC(c3ccc(Cl)cc3)Nc3nc(N)nn32)c1 (configuration not stated)	i	i	i	i	i	i
O=C(NNc1ccccc1F)C1CCC1	i	nt	i	nt	nt	nt
Cn1ncc(Cl)c1C(=O)Nc1cccc(Cl)c1	7.9µM	i	i	i	i	13µM
COC(=O)C1=C(C(=O)OC)C(c2ccccc2O)c2sc(=O)[nH]c2S1 (configuration not stated)	?	i	i	nt	i	22µM
COC(C(=O)Nc1ccc(Br)cc1F)c1ccccc1 (configuration not stated)	10µM	nt	i	nt	i	nt
CC1(CCc2ccccc2)NC(=S)N(c2ccc(Cl)cc2)N1 (configuration not stated)	7.1µM	?	i	nt	i	1µM
Cc1ccc(S(=O)(=O)NCCC(=O)OCn2nnc3ccccc3c2=O)cc1	28µM	i	i	i	i	i
Cc1ccc(C(CC(=O)N2CCCC2)c2ccccc2)c(O)c1C (configuration not stated)	i	i	i	i	i	7.9µM
CC1=C(/C=C/C(C)=C\C=C\C(C)=C\C(=O)O)C(C)(C)CCC1	i	i[0.00818 µM]	nt	nt	i	i
COc1cccc(CC(NC(C)=O)C(=O)NC2CCN(S(=O)(=O)c3ccc(C)cc3)CC2)c1OC (configuration not stated)	i	nt	i	nt	i	nt
SMILES	ALDH1A1 inh	12-hLO inh	NPSR antagonist	IMPase inh	IMPase Li inh	HPGD inh
CC(=O)CCc1oc2c([N+](=O)[O-])cccc2c1-c1ccc(C)o1	?	nt	i	nt	i	nt
COc1cc(NC(=O)Cn2ccsc2=N)c(C)cc1[N+](=O)[O-]	i	nt	i	nt	i	nt
CCn1c(CNC(=O)Cc2ccc(OC)cc2)nnc1SCC(=O)c1ccccc1	2.8µM	nt	i	nt	i	nt
O=C(/C=C/c1c(F)cccc1Cl)NCc1ccco1	?	i	i	nt	i	10µM
N#Cc1ccc(C(=O)Nc2cc(S(=O)(=O)Nc3ccc(Cl)cc3)ccc2N2CCCCC2)cc1	?	i	i	nt	i	i
CSc1cc(/C=N/O)c(SC)s1	?	i	i	i	i	11µM
C/C(=N\O)C(C)(C)NC(=O)Nc1ccc(Cl)cc1	i	i	i	i	i	i
CCCCCCOc1ccc(C(=O)O)cc1C#N	i	i	i	nt	i	20µM
Cc1cccn2c(=O)c3cc(C(=O)NCc4ccco4)c(=N)n(C(C)C)c3nc12	?	i	i	i	i	?
C=CCn1c(SCc2csc(C)n2)nc2sc3c(c2c1=O)CCCCC3	22µM	i	?	i	i	i
CC(=O)N1c2ccc(N=Cc3cc(Br)cc(Br)c3O)cc2CC1C (configuration not stated)	nt	nt	i	nt	nt	nt
COc1cc(CN2CC(=O)N(c3ccc(C)cc3)C2=S)cc(OC)c1OC	i	i	i	i	i	i
CC(=O)N[C@@H](Cc1c[nH]c2ccccc12)C(=O)OCC(=O)NCc1ccc2c(c1)OCO2	5.01µM	nt	i	nt	i	nt
COc1ccc(OCC(=O)c2c(O)c3ccccc3oc2=O)cc1	?	i	i	i	i	22.4µM
COc1ccc2c(c1)CCN(C(=O)CCl)C2C1C(=O)CCCC1=O (configuration not stated)	22.4µM	i	i	nt	i	i
COC(=O)c1cn(NC(=O)CCC2CCCC2)c(=O)c2ccccc12	?	i	i	i	i	?
CCOc1ccccc1-n1nnnc1SCC(=O)Nc1cc(C)on1	8.9µM	i	i	?	i	i
C=CCNC(=O)c1sc(-c2ccccc2)nc1C	i	nt	i	nt	i	nt
COC(=O)/C(=C1/Oc2cc(C)oc(=O)c2S1)C(F)(F)F	i	i	?	i	i	7.9µM
Cc1ccc(C)n1-c1ccc(C(=O)N2CCOCC2)cc1	?	i	i	i	i	?
O=CNCCCc1nc2ccccc2n1Cc1ccccc1	22µM	i	i	i	i	i
COc1ccc(C(=O)NCCCN2CCCC2=O)cc1	i	i	i	i	i	i
COc1ccc(N(CC(=O)NCc2cccs2)S(=O)(=O)c2cccnc2)cc1	?	i	i	i	i	i
O=C(O)Cn1cc2c(n1)CCCCC2	i	i	i	i	i	i
O=C(Nc1cc(N2CCCCC2)ncn1)c1ccc(F)cc1	?	nt	i	nt	i	nt
COC(=O)c1sccc1NC(=O)c1cccnc1	i	i	i	i	i	28µM
c1ccc2sc(N3CCOCC3)nc2c1	i	i	i	i	i	i
OC(c1ccccc1)C1CN(Cc2ccccc2)CCC1(O)c1ccccc1 (configuration not stated)	20µM	i	i	i	i	i
